Experimental data from PubChem BioAssay AID1159580 (chemical genetic matrix, 2015).
The campaign covered roughly 5,500 compounds. About 2,000 (36%) were called active. Roughly 18% stayed inconclusive and do not appear here. No stated cut-off is given here; in the data, active means normalized growth mostly below about 0.91 (no sharp cut-off); inconclusive means no clear call, values can overlap the other calls; inactive means mostly above about 0.92. Some of the results follow.

Assay: chemical genetic growth profiling, strain panel (AID 1159580);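 further: tested at 20 µM; growth read once vehicle control cultures reached saturation at 30 °C; 1 = growth at the plate median or of vehicle wells; lower values mean less growth of the strain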
Settings: S. cerevisiae deletion strains, growth OD

Measured: normalized growth

C[C@]12CC[C@@H]3c4ccc(O)cc4CC[C@H]3[C@@H]1CCC2=O
inactive: locus YAL040C, strain CLN3, hits give low values 0.996 | locus YCL061C, strain MRC1 (second series), hits give low values 1.01 | locus YDR150W, strain NUM1, hits give low values 1 | locus YDR363W, strain ESC2, hits give low values 1 | locus YER002W, strain NOP16, hits give low values 0.995 | locus YMR263W, strain SAP30, hits give low values 1 | locus YMR307W, strain GAS1, hits give low values 1 | locus YNL175C, strain NOP13, hits give low values 0.985 | locus YNL197C, strain WHI3, hits give low values 1 | locus YNL224C, strain SQS1, hits give low values 1 | locus YNL322C, strain KRE1, hits give low values 0.987 | locus YOR083W, strain WHI5 (second series), hits give low values 0.905 | locus YPL241C, strain CIN2, hits give low values 1
